Source: PubChem BioAssay AID588649 (The Scripps Research Institute Molecular Screening Center, 2011)
This is one part of the list. The source made the active and inactive calls. No stated cut-off is given here; in the data, active means inhibition above about 40%; inactive means the rest.

tested on: Fam108b (ABHD17B) [Mus musculus]; assay: inhibition of mouse Fam108b by HTS hits, late-stage follow-up, biochemical, gel-based ABPP, soluble recombinant form (AID 588649); conditions: fluorophosphonate probe, at 20 µM, active compounds read high

inhibition, active:
COc1ccc(/C=C/C(=O)OCC(=O)Nc2cccc(Oc3ccccc3)c2)c(OC)c1 90%, O=C(Nc1ccc(-c2csc(Nc3cccc(C(F)(F)F)c3)n2)cc1)c1cccc(C(F)(F)F)c1 85%, Oc1c(Cl)cc(Cl)c(Cl)c1Cc1c(O)c(Cl)cc(Cl)c1Cl 65%, Cc1ccc(S(=O)(=O)N=C2C=C(Sc3ncn[nH]3)C(=O)c3ccccc32)cc1 90%

inhibition, inactive:
COc1ccc(NS(=O)(=O)c2cc(NC(=O)CC(=O)c3ccc([N+](=O)[O-])cc3)ccc2C)cc1 25%, Nc1ccc2nc3c(=O)[nH]c(=S)[nH]c3nc2c1 0%, O=C(NNc1c2ccccc2nc2ccccc12)c1cc2ccccc2cc1O 10%, CC[N+](C)(CC)CCC[n+]1c(-c2ccccc2)c2cc(N)ccc2c2ccc(N)cc21 25%
